This note sets out measurements from PubChem BioAssay AID652071 (NMMLSC, 2013).

Each structure is given as a SMILES string. Activity calls are given as the source filed them. How the calls were made is not given here.

The test can be described thus: yeast cytosolic pH changes via V-ATPase – S. cerevisiae, pHLuorin, powder set 4, dose response (AID 652071). To be noted: S. cerevisiae pHLuorin cytosolic pH fluorescence; series mostly up to 100 µM.
For `CC(=O)N1CCN(c2ccccc2NC(=O)c2cncc(C)n2)CC1`, the result was inactive.

Regarding `CN1CCN(c2ccccc2NC(=O)c2ccc(S(C)(=O)=O)o2)CC1`, the compound was classed as inactive.

In the case of `CN(C)S(=O)(=O)c1cccc(C(=O)Nc2ccccc2N2CCCCC2)c1`, the compound was classed as inactive.

Turning to `CS(=O)(=O)c1cccc(C(=O)N2CCN(c3nc4ccc(F)cc4s3)CC2)c1`, the compound was classed as inactive.

For `CC(=O)N1CCN(c2ccccc2NC(=O)c2cccc(C(=O)N(C)C)c2)CC1`, the compound was classed as inactive.

Take `CC(=O)N1CCN(c2ccccc2NC(=O)c2cccc(C(F)(F)F)n2)CC1`: the compound was classed as inactive.

Consider `CC(=O)N1CCN(c2ccccc2NC(=O)c2cc(C)ccn2)CC1`, for which the outcome was inactive.

As for `CN1CCN(c2ccccc2NC(=O)c2ccc(C(N)=O)o2)CC1`, the outcome was inactive.

In the case of `O=C(Nc1ccccc1N1CCCCC1)c1cccc(Br)n1`, the compound was called inactive.

For `COCc1cccc(C(=O)Nc2ccccc2N2CCN(C(C)=O)CC2)c1`, the result was inactive.

For `O=C(Nc1ccccc1N1CCCCC1)c1cc(C(F)(F)F)ccn1`, the compound was classed as inactive.

With `CC(=O)N1CCN(c2ccccc2NC(=O)c2cc(Cl)ccn2)CC1`, the call was inactive.

Take `O=C(Nc1ccccc1N1CCCCC1)c1ccc(Br)o1`: the result was inactive.

With `CN1CCN(c2ccccc2NC(=O)c2cccc(Br)n2)CC1`, the call was inactive.

Turning to `N#CCc1cccc(C(=O)N2CCN(c3nc4ccc(F)cc4s3)CC2)c1`, the compound was classed as inactive.

`Cc1ccc(C(=O)Nc2ccccc2N2CCN(C)CC2)o1`: the compound was classed as inactive.
